A short description of experiment [1]: EP2 hit retest with parallel cAMP counter-assays – cell-based, five parallel assays, C6 glioma, HEK293, counter-screen for EP2 modulator project, confirmation (AID 1080). The following applies: C6 glioma EP2 cells, cAMP HTRF induction. For orientation: The purpose of a counterscreen is to sort out artefacts and off-target activity.
For experiment [2], the target named is Prostaglandin E2 receptor EP2 subtype (Homo sapiens) (UniProt P43116). The description is as above. The following applies: C6 glioma EP2 cells, cAMP HTRF induction; stronger effect = higher value; screened at 20 µM (by protocol); percent of 1 uM PGE2 response; plus low (about EC15) PGE2 agonist. A general note: In TR-FRET formats the signal depends on donor and acceptor labels being close together.

The mark [3] stands for this setting: measured here: EP4 receptor counter-screen, percent of 1 uM PGE2 response, plus low (about EC15) PGE2 agonist.
Setting [4] is: measured here: beta2 adrenergic HEK293 counter-screen.
Where [5] appears, read: measured here: cAMP conditions counter-screen.
Setting [6] is: measured here: parent C6 cells counter-screen.

Here are results for 26 molecules from PubChem BioAssay AID1080 (Emory University Molecular Libraries Screening Center, 2008).

Out of some 1,300 compounds screened, about 640 (49%) were called active.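 How the source made its calls: active means cAMP induction above 50% in the main assay while under 30% in all four parallel counter assays; inactive means the rest.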 The set was probably picked from earlier hits. Only a sample is shown.

In the case of `Oc1ccc(/C=N/N(Cc2ccccc2)c2ccccc2)cc1`, the cAMP induction was -13.7% in experiment [1] (setting [3]); -14.9% in experiment [1] (setting [4]); -0.103% in experiment [1] (setting [5]); 2.51% in experiment [1] (setting [6]); 55.2% (active) in experiment [2].
For `CCCCOc1ccc(-c2nnc(-c3ccco3)o2)cc1`, the cAMP induction in experiment [1] (setting [3]) was -1.8%; in experiment [1] (setting [4]), -7.34%; in experiment [1] (setting [5]), 3.34%; in experiment [1] (setting [6]) it was 3.09%; in experiment [2], 50.4% (active).
For `CCOC(=O)c1c(C2CC2)csc1NC(=O)CSCc1c(C)noc1C` the same measures were -15.3%, -5.42%, -2.02%, 2.56% and 48.8% (inactive).
Consider `CCc1ccccc1NC(=O)/C(=C/c1ccccc1)c1ccccc1`, for which the cAMP induction in experiment [1] (setting [3]) was -11.7%; in experiment [1] (setting [4]), 34%; in experiment [1] (setting [5]), -0.563%; in experiment [1] (setting [6]), -0.623%; in experiment [2], 53.6% (inactive).
Regarding `Cc1nn2c(c1-c1ccccc1)N=C(c1ccco1)CC2c1ccccc1` (stereo not given), the cAMP induction in experiment [1] (setting [3]) was -13.9%; in experiment [1] (setting [4]), -0.13%; in experiment [1] (setting [5]) it was 0.137%; in experiment [1] (setting [6]), 4.52%; in experiment [2] it was 36.7% (inactive).
For the molecule `Cc1ccccc1-c1n[nH]c(=S)n1/N=C/c1ccc(-c2ccccc2Br)o1`, the cAMP induction is 18.4% in experiment [1] (setting [3]); 14.3% in experiment [1] (setting [4]); 22.4% in experiment [1] (setting [5]); 19.4% in experiment [1] (setting [6]); 57.9% (active) in experiment [2].
Regarding `CC(C)(C)c1nc2ccccc2c(=O)n1N1C(=O)c2ccccc2C1=O`, the cAMP induction is -2.16% in experiment [1] (setting [3]); 4.41% in experiment [1] (setting [4]); 5.06% in experiment [1] (setting [5]); 3.57% in experiment [1] (setting [6]); 36.9% (inactive) in experiment [2].
Consider `O=c1c2ccccc2c(-c2ccccc2)nn1Cc1ccccc1`, for which the cAMP induction in experiment [1] (setting [3]) is 1.05%; in experiment [1] (setting [4]), 4.51%; in experiment [1] (setting [5]) it was -1.54%; in experiment [1] (setting [6]) it was -0.867%; in experiment [2] it was 78% (active).
For the molecule `O=C(COC(=O)c1ccccc1)Nc1ccccc1Sc1ccccc1`, the cAMP induction was 5.14% in experiment [1] (setting [3]); -16.3% in experiment [1] (setting [4]); -4.67% in experiment [1] (setting [5]); -4.62% in experiment [1] (setting [6]); 66.8% (active) in experiment [2].
Turning to `Cc1ccccc1C(=O)Nc1ccccc1Sc1ccccc1`, the cAMP induction was -6.34% in experiment [1] (setting [3]); -0.06% in experiment [1] (setting [4]); -1.62% in experiment [1] (setting [5]); -1.24% in experiment [1] (setting [6]); 73.7% (active) in experiment [2].
On the same counts, the results for `Cc1ccc(Nc2cc(C)nc3c(C)ccc([N+](=O)[O-])c23)cc1` are -1.3%, 15.4%, 0.53%, -0.713% and 57.4% (active).
Consider `Cc1ccc(C(=O)c2c(NC(=O)c3ccncc3)sc3c2CCCC3)cc1`, for which the cAMP induction in experiment [1] (setting [3]) is 4.56%; in experiment [1] (setting [4]), -17.1%; in experiment [1] (setting [5]), 0.45%; in experiment [1] (setting [6]), 3.43%; in experiment [2], 54.2% (active).
As for `CC(C)NC(=S)NN=C1CCCCCCCCCCC1`, the cAMP induction was 1.01% in experiment [1] (setting [3]); 7.6% in experiment [1] (setting [4]); 2.87% in experiment [1] (setting [5]); -7.59% in experiment [1] (setting [6]); 54.8% (active) in experiment [2].
As for `CCOc1ccc(NC(=O)CSc2ncnc3c2sc2ccccc23)cc1`, the cAMP induction in experiment [1] (setting [3]) was 80.8%; in experiment [1] (setting [4]), 81.1%; in experiment [1] (setting [5]), 79.9%; in experiment [1] (setting [6]), 80.1%; in experiment [2], 77.7% (inactive).
For the molecule `NC(=O)COc1ccc(C23CC4CC(CC(C4)C2)C3)cc1`, the cAMP induction was -2.42% in experiment [1] (setting [3]); -18.4% in experiment [1] (setting [4]); 7.34% in experiment [1] (setting [5]); -0.99% in experiment [1] (setting [6]); 64.6% (active) in experiment [2].
In the case of `CC[C@@H]1Cc2cc(O)ccc2C2=C1c1ccc(O)cc1C[C@H]2CC`, the cAMP induction in experiment [1] (setting [3]) is -0.0767%; in experiment [1] (setting [4]) it was -11.7%; in experiment [1] (setting [5]) it was 6.45%; in experiment [1] (setting [6]), 2.02%; in experiment [2], 34.5% (inactive).
As to `O=C(Nc1ccccc1N1CCCCC1)c1cccc(F)c1`, the cAMP induction in experiment [1] (setting [3]) was 20.9%; in experiment [1] (setting [4]) it was -8.46%; in experiment [1] (setting [5]) it was -6.32%; in experiment [1] (setting [6]) it was -1.46%; in experiment [2] it was 54.4% (active).
For `CCOC(=O)C1=C(CN2CCc3ccccc32)NC(=O)NC1c1ccc(Cl)cc1` (stereo not given) the same measures were -13%, -5.75%, -12.2%, -1.26% and 42.4% (inactive).
On the same counts, the results for `O=C(CN1CCCCC1)N1c2ccccc2Sc2ccc(C(F)(F)F)cc21` are -11.3%, -1.41%, -5.21%, -5.14% and 47.3% (inactive).
Turning to `CCC(C)(C)c1ccc(OCC(=O)N(C)C)c(C(C)(C)CC)c1`, the cAMP induction is -18% in experiment [1] (setting [3]); -18.7% in experiment [1] (setting [4]); -1.65% in experiment [1] (setting [5]); -11.3% in experiment [1] (setting [6]); 18.5% (inactive) in experiment [2].
For `O=c1c2ccccc2nc2n1C1(CCCCC1)Cc1ccccc1-2` the same measures were -3.33%, -1.27%, 0.00333%, -4.35% and 55.1% (active).
Take `CSc1ncnc2sc(C)c(C)c12`: the cAMP induction in experiment [1] (setting [3]) is 5.89%; in experiment [1] (setting [4]) it was 2.78%; in experiment [1] (setting [5]) it was 5.03%; in experiment [1] (setting [6]), 0.0167%; in experiment [2], 42.1% (inactive).
For `CC(=O)c1ccc2c(c1)c1ccccc1n2CC(C)C` the same measures were 8.49%, 0.833%, 9.82%, 9.42% and 58.9% (active).
Regarding `CC(C)Oc1ccc(Cc2n[nH]c(=S)n2Cc2ccccc2)cc1Cl`, the cAMP induction in experiment [1] (setting [3]) is -4.47%; in experiment [1] (setting [4]), -10.4%; in experiment [1] (setting [5]), 0.63%; in experiment [1] (setting [6]) it was 2.28%; in experiment [2], 40% (inactive).
Consider `Cc1cc(C#N)c(SCC(N)=O)nc1-c1ccc(F)cc1`, for which the cAMP induction in experiment [1] (setting [3]) was 9.53%; in experiment [1] (setting [4]) it was 7.22%; in experiment [1] (setting [5]), 2.14%; in experiment [1] (setting [6]), -4.05%; in experiment [2] it was 50.9% (active).
For the molecule `CCCc1cc(-c2n[nH]c(=S)n2Cc2ccccc2)cs1`, the cAMP induction in experiment [1] (setting [3]) was 1.9%; in experiment [1] (setting [4]) it was -7.59%; in experiment [1] (setting [5]), -4.47%; in experiment [1] (setting [6]) it was 1.74%; in experiment [2], 37.8% (inactive).
